The values that follow come from PubChem BioAssay (NCI).

This is part of a sample that, as a whole, favours compounds with a hit. Of some 83,000 tested, about 20% had one in any assay.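 Step 1: grow cells in 96-well plates. Step 2: add test compound at a single concentration. Step 3: incubate 48 h. Step 4: record percent growth.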 Values without a mark were called inactive. Activity calls are given as the source filed them. Rule for the calls: active = growth percent below 10; inactive = the rest.

Assay in all cases: NCI-60 one-dose screen, 48 h (100 = growth as untreated, 0 = no growth, -100 = all killed)
Conditions in all cases: 10 µM unless noted

The subject of experiment [1] is T-47D breast.
Experiment [2] concerns BT-549 breast.
Experiment [3] concerns MDA-MB-435 melanoma.
For experiment [4], the system named is SW-620 colon.
The subject of experiment [5] is MCF7 breast.
The subject of experiment [6] is HCT-116 colon.
The subject of experiment [7] is HCC-2998 colon.
Experiment [8] concerns KM12 colon.

Consider `CC(=O)c1c(Nc2ccc(F)c(F)c2F)[nH]c2c(F)cc(F)cc2c1=O`, for which the growth was -14.3% (active) in experiment [1]; 2.13% (active) in experiment [2]; -14.4% (active) in experiment [3]; 7.98% (active) in experiment [4]; 0.843% (active) in experiment [5]; 3.09% (active) in experiment [6]. Further, the growth was 7.96% (active) in experiment [7] and 2.32% (active) in experiment [8].
On to `COc1ccc2nc(SCC(=O)Nc3ccccc3C)[nH]c2c1`, for which the growth is 84.2% in experiment [1]; 97.6% in experiment [2]; 97% in experiment [3]; 99.4% in experiment [4]; 90.7% in experiment [5]; 98.9% in experiment [6]. Moreover, the growth in experiment [7] is 106%; in experiment [8] it was 101%.
On to `COc1cc2oc(-c3cccc(NC(=O)c4ccc5c(c4)OCO5)c3)cc(=O)c2c(OC)c1OC`, for which the growth in experiment [1] is 26.3%; in experiment [2], 41.4%; in experiment [3] it was 53.3%; in experiment [4] it was 64%; in experiment [5], 43.6%; in experiment [6], 35.5%. The values for the growth in experiment [7] and in experiment [8] were 53.1% and 51.3%, respectively.
In the case of `O=C(CSc1nc2ccc([N+](=O)[O-])cc2[nH]1)Nc1cccc([N+](=O)[O-])c1`, the growth in experiment [1] is 16.2%; in experiment [2], 59%; in experiment [3], 43.8%; in experiment [4], 73.8%; in experiment [5] it was 52.8%; in experiment [6], 33.6%. Further, the growth was 62.9% in experiment [7] and 57.4% in experiment [8].
Regarding `COc1ccc(C2=Nc3c/c(=C\c4c(O)[nH]c5cc(Cl)ccc45)ccc3=N2)cc1`, the growth in experiment [1] was 71.7%; in experiment [2], 77.5%; in experiment [3], 3.01% (active); in experiment [4], 57.9%; in experiment [5], 36.2%; in experiment [6], 70.7%. Moreover, the growth in experiment [7] is 73.6%; in experiment [8], 49.5%.
In the case of `N=c1c2c(=N)n3c(nc2nc2n1-c1ccccc1Sc1ccccc1-2)sc1cc(Cl)ccc13`, the growth in experiment [1] is 6.16% (active); in experiment [2], 42.2%; in experiment [3], 21.1%; in experiment [4], 32.4%; in experiment [5], -2.03% (active); in experiment [6], 10.7%. Moreover, the results for the growth in experiment [7] and in experiment [8] were -18.6% (active) and 19.9%, respectively.
As for `C=C1C(=O)O[C@H]2[C@H]1CC/C(COC(=O)NCCCCCCCCNC(=O)OC/C1=C/CC[C@@]3(C)O[C@H]3[C@H]3OC(=O)C(=C)[C@@H]3CC1)=C\CC[C@@]1(C)O[C@@H]21`, the growth in experiment [1] is -45.7% (active); in experiment [2] it was -88.2% (active); in experiment [3] it was -89.9% (active); in experiment [4], -74.7% (active); in experiment [5], -55.2% (active); in experiment [6], -79.2% (active). Also, the growth in experiment [7] is -65.5% (active); in experiment [8] it was -43.9% (active).
On to `CCCCCn1sc(=O)n(Cc2ccc(CNC(=O)OCc3ccc4c(Cl)cc(Cl)c(O)c4n3)cc2)c1=O`, for which the growth is 60.8% in experiment [1]; 71.1% in experiment [2]; 68% in experiment [3]; 58.4% in experiment [4]; 69.5% in experiment [5]; 44.6% in experiment [6]. For the same compound, the growth in experiment [7] is 95.2%; in experiment [8] it was 57.5%.
For `CCn1cc(C(=O)NN=C2CCCCCC2)c(=O)c2ccc(C)nc21`, the growth in experiment [1] was 77.2%; in experiment [2] it was 83%; in experiment [3], 83.9%; in experiment [4] it was 91.2%; in experiment [5], 77.2%; in experiment [6], 77.7%. For the same compound, the growth in experiment [7] was 99.1%; in experiment [8], 87.6%.
Regarding `COc1cccc(C(=O)OCC(O)C(=O)NC23CC4CC(CC(C4)C2)C3)c1` (configuration not stated), the growth was 98.3% in experiment [1]; 102% in experiment [2]; 97.6% in experiment [3]; 99.6% in experiment [4]; 89.1% in experiment [5]; 96.7% in experiment [6]. The growth was 105% in experiment [7] and 108% in experiment [8].
As to `CC1(C)O[C@H]2OC3CCC(=O)CC3(O)[C@H]2O1` (some centres not stated), the growth in experiment [1] was 91.8%; in experiment [2], 104%; in experiment [3], 112%; in experiment [4], 105%; in experiment [5], 108%; in experiment [6] it was 95.1%. Moreover, the results for the growth in experiment [7] and in experiment [8] were 98.7% and 102%, respectively.
As to `COc1ccc(NC(=O)c2sc3nc4c(cc3c2N)CCCC4)cc1`, the growth was 32.4% in experiment [1]; 51.3% in experiment [2]; -20.9% (active) in experiment [3]; 36.7% in experiment [4]; 19.2% in experiment [5]; 30.3% in experiment [6]. The growth is 52.8% in experiment [7] and 25.8% in experiment [8].
As for `COC(c1ccc2ccccc2c1)C(C)C(F)F` (configuration not stated), the growth in experiment [1] was 90%; in experiment [2], 95%; in experiment [3], 96%; in experiment [4], 106%; in experiment [5], 109%; in experiment [6], 87.7%. In addition, the growth was 114% in experiment [7] and 107% in experiment [8].
`Cc1cccc(N2CCN(C(=S)c3ccc4c(c3)OCO4)CC2)c1`: the growth in experiment [1] is 32.9%; in experiment [2], 32.9%; in experiment [3], -20.9% (active); in experiment [4], 8.2% (active); in experiment [5], 12.5%; in experiment [6], 13.6%. Besides, the growth is 13.2% in experiment [7] and 21.5% in experiment [8].
